The list is not random: actives were taken first. Their share in the collection is about 2.2%.
aSyn UTR inh: 5' untranslated region of α-synuclein, MLPCN primary screen | hit rate 0.82% among 300,000 | inhibition, % (tested at 7.5 µM) | alpha-synuclein 5'UTR reporter, inhibitor activity; in the data active means inhibition above about 60%;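 further: H4 neuroglioblastoma cells stably carrying SNCA 5'UTR luciferase fusion; 0% = DMSO wells and 100% = positive control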
APP 5UTR inh: APP translation inhibition; hit rate 0.82% among 190,000; SH-SY5Y APP 5'UTR-luciferase reporter, luminescence; inhibition, % at 2 µM;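 active means inhibition above a set limit, derived from the sample mean plus 3 SD, cut at about 45% in these data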
KLF5 inh: kruppel-like factor 5 inhibition | DLD-1 KLF5 promoter-luciferase reporter, luminescence | inhibition, % at 5 µM | hit rate 0.23% among 290,000;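 active means inhibition above a per-plate limit of that plate's mean compound inhibition plus 3 SD, cut at about 60% in these data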;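 further: 0% = DMSO wells and 100% = LY294002 at 200 µM; higher means less KLF5 promoter-driven luciferase light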
Ba/F3 V617F tox: reduce viability of Ba/F3 cells dependent on JAK2V617F. Ba/F3 EpoR-JAK2V617F viability, ATP luminescence. inhibition, % at 5.6 µM. hit rate 1.1% among 220,000. AID 1446;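 active means inhibition above the campaign mean plus 3 SD over all tested compounds, cut at about 24% in these data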;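 further: cytokine-independent growth of Ba/F3 cells driven by EpoR plus mutant JAK2; 0% = DMSO-treated cells and 100% = JAK inhibitor I control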
BaF3 tox: parental Ba/F3 viability inhibition as JAK2V617F counter-screen; inhibition, % at 5.6 µM; hit rate 1.1% among 220,000; AID 1486; CellTiter-Glo ATP luminescence;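 active means inhibition above a per-campaign cutoff, the mean inhibition of all tested compounds plus 3 SD, cut at about 27% in these data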;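 further: 0% = DMSO wells and 100% = JAK Inhibitor I control wells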
IEC-6 cytotox: counter-screen for KLF5 inhibitors: cytotoxicity in IEC-6 cells. hit rate 0.78% among 290,000. inhibition, % at 5 µM. IEC-6 cytotoxicity, luminescence viability. AID 1825; in the data active means inhibition above about 22%;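 further: 0% = plate median of test compound wells and 100% = cytotoxic reference compound wells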
Numbers without * were called inactive; x = no result shown.

SMILES | aSyn UTR inh | APP 5UTR inh | KLF5 inh | Ba/F3 V617F tox | BaF3 tox | IEC-6 cytotox
CC(C)(C)C(=O)NC(=S)Nc1cccc(C(=O)O)c1 | -161 | -86 | -182 | 1 | 10 | -4
O=C(/C=C/c1ccc(O)c(O)c1)c1ccccc1O | -293 | x | -117 | 84* | 40* | 17
N#Cc1c(Cl)nsc1NC(=O)c1ccccc1 | -66 | 2 | 7 | 29* | 40* | 13
CCN(CCO)c1ccc(N=Nc2cc(C)[nH]n2)cc1 | 102* | x | 41 | -5 | -1 | -5
CCc1nc2ccc(C(=O)NCc3ccco3)cc2nc1CC | 0 | -5 | -14 | 3 | 2 | 8
COC(=O)c1cc(COc2ccc3ccc(=O)oc3c2)c(C)o1 | -1 | -13 | -19 | 1 | 94* | -2
Cc1ccc(C)c(SCC(=O)Nc2oc(C)c3c(C)n[nH]c(=O)c23)c1 | -16 | x | x | x | x | x
Cn1c(/C=C/c2ccccc2)nc2ccccc21 | 39 | -65 | -58 | 2 | 8 | 6
CC(C)CC(/C(O)=C(\C#N)c1nc2ccccc2[nH]1)N1C(=O)c2ccccc2C1=O (configuration not stated) | 65* | 20 | 13 | 6 | 8 | 2
CC(C)N(Cc1nccn1C)C(=O)c1cc(COc2ccc3ncccc3c2)on1 | 13 | -7 | -8 | -2 | 0 | -2
COCCn1c(Cc2ccccc2)nnc1SCC(=O)NC1CC1 | -23 | x | 4 | x | x | -9
COc1ccc2nc(NC(=O)c3cccc(OCc4c(C)noc4C)c3)sc2c1 | -57 | 86* | -3 | -1 | 3 | 6
Cc1nn(-c2ccccc2)c(N)c1N=Nc1ccccc1 | -49 | -156 | -153 | 2 | 7 | 1
O=c1c2ccccc2nc2n1C(CSc1ccccc1)CS2 (configuration not stated) | -12 | -17 | -16 | -1 | 1 | 4
O=C(NCCc1nnc2ccc(N3CCCC3)nn12)c1ccccc1 | 6 | x | -23 | x | x | 5
Oc1ccc(-c2csc(-c3cccnc3)n2)cc1O | -96 | x | -110 | 41* | 37* | 16
CC(C)Cn1c([N+](=O)[O-])nc2c1c(=O)[nH]c(=O)n2C | -20 | x | -6 | -2 | -2 | -3
Cc1nnsc1C(=O)N1CCC(CO)(Cc2ccccc2Cl)CC1 | 7 | x | -22 | -3 | -3 | 1
O=C(/C=C/c1cccnc1)c1cc(F)ccc1O | -42 | x | -12 | -2 | 5 | 8
O=C(/C=C/c1cccc(Cl)c1)c1ccc([N+](=O)[O-])o1 | 91* | x | x | x | x | x
O=C(CCCOc1ccc(Cl)cc1)N1CCCCC1 | -51 | -10 | -57 | 3 | 5 | -2
COc1ccc(NC(=O)c2cccc([N+](=O)[O-])c2)cc1 | -105 | -7 | -57 | 4 | 5 | 4
CCN(CC)C(=O)CC(c1ccc(OC)cc1)c1c(OC)cc(OC)c2ccc(=O)oc12 (configuration not stated) | 5 | x | x | x | x | x
CCNC(=S)N=Nc1c(O)[nH]c2ccc(C(C)C)cc12 | 63* | 6 | -11 | 1 | 7 | 1
Cc1ccc(NC(=S)NNC(=O)CSc2nc3ccccc3c(=O)n2-c2ccc(C)cc2)cc1 | 32 | -13 | 25 | 2 | 43* | -1
SMILES | aSyn UTR inh | APP 5UTR inh | KLF5 inh | Ba/F3 V617F tox | BaF3 tox | IEC-6 cytotox
NC(=O)c1cc(Br)cc(C2CCCCC2)c1O | 87* | x | 0 | 1 | 1 | 10
Cc1ccc(C#CC[N+]2(CC#Cc3ccc(C)cc3)CCCCC2)cc1 | 19 | 10 | 28 | 96* | 78* | 15
Cc1nn2c(NCc3ccccn3)cc(C(C)C)nc2c1-c1ccccc1 | 32 | x | 7 | -1 | -2 | -9
Cc1cc2sc3ccc(C#CC4(O)CCCCC4)cc3c(=O)c2cc1C | 102* | x | x | x | x | x
O=C(NCCc1ccccc1)c1nnc(CS(=O)(=O)c2ccccc2)o1 | -25 | x | 8 | x | x | -3
Clc1ccc(-c2cn3nc4c(nc3n2)CCCC4)cc1 | 88* | -191 | -24 | -2 | 2 | 3
Cc1cc(N/C(=N\S(=O)(=O)c2ccc(F)cc2F)c2ccccc2)no1 | 19 | 68* | -12 | 0 | 2 | -6
O=C(NC1CCCC1)C(c1ccccc1F)N(C(=O)Cc1cccs1)c1ccc2c(c1)OCCO2 (configuration not stated) | -19 | -5 | -7 | -1 | 7 | 4
Oc1ccc(C(=S)N2CCN(c3cccc(Cl)c3)CC2)cc1 | 14 | 1 | -12 | 4 | 4 | 6
CO/N=C\CC(=O)Nc1ccc(Oc2ccccc2)cc1 | 21 | 68* | 7 | 2 | 2 | 10
C(#Cc1ccccc1)C[N+]1(CC#Cc2ccccc2)CCCC1 | 19 | -8 | -6 | 87* | 71* | 2
CN(C(=O)COC(=O)c1nc(Cl)c(Cl)c(Cl)c1Cl)C1CCS(=O)(=O)C1 (configuration not stated) | -210 | 59* | -24 | -2 | 7 | 2
Cc1ccc(OCC(O)CNC2CCCC2)c(C)c1 (configuration not stated) | 3 | x | -50 | x | x | 1
CCN1CCc2c(sc(N)c2C#N)C1 | 7 | 66* | 18 | -2 | 1 | 1
Cc1c(Cl)cccc1N=C(N)N=C(N)N | 19 | 6 | -22 | 2 | 81* | 3
O=c1[nH]c(SCc2nc3ccccc3n2Cc2ccccc2)nc2ccccc12 | 16 | x | -34 | -5 | 3 | 5
Cc1cc(F)ccc1S(=O)(=O)N1CCCOC1CNC(=O)C(=O)NCc1cccnc1 (configuration not stated) | -3 | x | -37 | x | x | -7
O=C(Nc1ccccc1Cl)c1cccc(COc2cc(Cl)ccc2Cl)c1 | -120 | -24 | -126 | -4 | 1 | -5
CCOC(=O)N1CCN(Cc2cc(Cl)c3cccnc3c2O)CC1 | 44 | 83* | 42 | 3 | 10 | 14
COc1ccccc1CNc1ncc(-c2ccc(F)cc2)n1C | -17 | x | -11 | x | x | 4
COc1cc(/C=C/c2ccc3c(Br)cc(Br)c(O)c3n2)ccc1O | 65* | x | 17 | -5 | 1 | 1
COc1ccc(/C=N/n2c(SC)nnc2-c2ccccc2)c(OC)c1OC | x | 44 | 40 | 86* | 79* | 68*
Oc1ccccc1N1CCN(C(c2ccccc2)c2ccccc2)CC1 | -5 | x | 19 | x | x | -4
O=C(O)c1ccc(-n2nc(C(F)(F)F)cc2-c2cccs2)cc1 | 7 | x | -39 | x | x | -2
Nc1ccc(Nc2ccc([N+](=O)[O-])cc2[N+](=O)[O-])cc1 | 23 | -9 | -20 | 1 | 5 | -2
COc1ccc(-c2cc(C(=O)N3CCN(c4cccc(C)c4C)CC3)c3ccccc3n2)cc1OC | 17 | x | x | x | x | x
COc1ccc(C(=O)Nc2ccc(N3CCN(C)CC3)cc2)cc1 | -165 | x | -138 | x | x | -3
Cn1c2ccccc2c(=O)c2cc(C#CC3(O)CCCCC3)ccc21 | 77* | x | 59 | x | x | 11

Screening data from PubChem BioAssay.
